{
  "source": "PubChem BioAssay (NCI)",
  "note": "The panel holds about 83,000 compounds, 20% with a hit somewhere; the sample as a whole holds those more often.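 Negative percent growth values reflect cell death: -40 means 40% of the cells present at the start died, and -100 means all died.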 The source made the active and inactive calls. How the source made its calls: active means growth percent below 10; inactive means the rest.",
  "data": [
    {"test_system": "T-47D breast", "experiment": "NCI-60 one-dose screen, 48 h (100 = growth as untreated, 0 = no growth, -100 = all killed)", "details": "10 µM unless noted", "values": [
      {"smiles": "COc1cc([N+](=O)[O-])c2ncccc2c1O", "growth": "94.8% (inactive)"},
      {"smiles": "Brc1ccc(-c2[nH]ncc2-c2c[nH]c3ccccc23)cc1", "growth": "88.2% (inactive)"},
      {"smiles": "COc1ccc(C2C(C#N)=C(N)Oc3c2ccc2ccccc32)cc1", "note": "(stereo not drawn)", "growth": "31% (inactive)"},
      {"smiles": "CNc1ccc(Br)c2c1C(=O)c1ccccc1C2=O", "growth": "97.1% (inactive)"},
      {"smiles": "c1cc2[nH]ncc2cc1-c1nc2ccc3[nH]ncc3c2c2c1CCC2", "growth": "56.8% (inactive)"},
      {"smiles": "O=C(Nc1ccncc1)C(=O)c1cn(S(=O)(=O)c2ccccc2F)c2ccccc12", "growth": "41.8% (inactive)"},
      {"smiles": "O=C1/C(=C/c2ccc([N+](=O)[O-])cc2)CN(C(=O)CCN2CCC(=NO)CC2)C/C1=C\\c1ccc([N+](=O)[O-])cc1", "growth": "10.1% (inactive)"},
      {"smiles": "O=C(O)COc1ccc(-c2cssc2=S)cc1", "growth": "95.5% (inactive)"},
      {"smiles": "N=C(N)c1ccc(-c2ccc(-c3ccc4ccccc4c3)s2)cc1", "growth": "97.6% (inactive)"},
      {"smiles": "CC(=O)OC[C@]12CC[C@H]3[C@@H](C[C@H]4O[C@]45CC=CC(=O)[C@]35C)[C@]1(O)CC[C@@]2(O)[C@@](C)(O)C1CC(C)=C(C)C(=O)O1", "note": "(stereo partly drawn)", "growth": "-23.2% (active)"},
      {"smiles": "Cc1ccc(-c2cc3nc(-c4ccccc4)nc(C(Cl)Cl)n3n2)cc1", "growth": "-47.1% (active)"},
      {"smiles": "CCN(CC)c1ccc(N=O)cc1", "growth": "44.9% (inactive)"},
      {"smiles": "Oc1ccccc1/C=N/NC(=S)NC1CC2C=CC1C2", "note": "(stereo not drawn)", "growth": "79.9% (inactive)"},
      {"smiles": "CCCCCCCCCCCC(=O)NCCC[N+](C)(C)CC(=O)[O-]", "growth": "92% (inactive)"},
      {"smiles": "Cc1ccc(C(=O)C2=Cc3cc4ccccc4n3Cc3cnnn32)cc1", "growth": "77.8% (inactive)"},
      {"smiles": "O=[N+]([O-])c1cccc(-c2nc3sccn3c2-c2ccnc(NCCCNS(=O)(=O)c3ccc(Cl)cc3)n2)c1", "growth": "6.46% (active)"},
      {"smiles": "CCCCCCCCCCCCNC(=O)[C@H]1CSC(c2cc(Br)cs2)N1", "note": "(stereo partly drawn)", "growth": "39.4% (inactive)"},
      {"smiles": "NC(=O)CCCN1C/C(=C\\c2ccccc2)C(=O)c2ccccc21", "growth": "83.2% (inactive)"},
      {"smiles": "CCCCCCCCC(C)OC(=O)c1nn(C(C)=O)c2ccccc12", "note": "(stereo not drawn)", "growth": "88.6% (inactive)"},
      {"smiles": "O=C(CSC1CCc2ccccc21)N/N=C/c1ccccc1O", "note": "(stereo not drawn)", "growth": "40.3% (inactive)"},
      {"smiles": "C=C1c2nc3ccccc3n2C=C(c2ccc(Cl)cc2)N1Cc1ccccc1", "growth": "66% (inactive)"},
      {"smiles": "COc1ccc2[nH]c(C(=O)OCc3ccc4c(Cl)cc(Cl)c(O)c4n3)cc2c1", "growth": "-65.9% (active)"},
      {"smiles": "C=C[C@@H]1C[C@@H]2Cc3cc(F)ccc3N1O2", "growth": "111% (inactive)"},
      {"smiles": "C=CCSc1n[nH]c(-c2cccs2)n1", "growth": "94.8% (inactive)"},
      {"smiles": "NC(=N\\N=C/c1ccc(O)cc1)/C(N)=N\\N=C/c1ccc(O)cc1", "growth": "49.6% (inactive)"},
      {"smiles": "C=C[C@@H]1C[C@H](O)Cc2cc(F)ccc2N1", "growth": "108% (inactive)"},
      {"smiles": "COc1ccc(-c2cnoc2-c2ccc(OC)cc2O)cc1", "growth": "40.3% (inactive)"},
      {"smiles": "CN(C)c1oc(C2OC2c2ccccc2)nc1C#N", "note": "(stereo not drawn)", "growth": "89.5% (inactive)"},
      {"smiles": "ClC(Cl)c1nc(-c2cccnc2)n2nc(-c3ccccc3)cc2n1", "growth": "50.2% (inactive)"},
      {"smiles": "COc1cc(-c2nn(-c3cccc(NC(=O)Nc4cccc(C(F)(F)F)c4)c3)cc2-c2ccncc2)ccc1Cl", "growth": "-4.03% (active)"},
      {"smiles": "CCN(CC)CCOc1ccc(/C(=C(/C)c2ccccc2)c2ccc(OC(C)=O)cc2)cc1", "growth": "60.2% (inactive)"},
      {"smiles": "O=C(/C=C/c1cc(-c2ccc3c(c2)OCO3)n[nH]1)c1ccc2c(c1)OCO2", "growth": "72.7% (inactive)"},
      {"smiles": "S=C(S)NCCc1c[nH]c2ccccc12", "growth": "88% (inactive)"},
      {"smiles": "c1ccc(Nc2nc(Nc3ccccc3)nc(Nc3ccccc3)n2)cc1", "growth": "71.9% (inactive)"},
      {"smiles": "C=C1CCC2C3(C)COC(c4c(OC)cccc4OC)OC3CCC2(C)C1C/C=C1/C(=O)OCC1O", "note": "(stereo not drawn)", "growth": "54% (inactive)"},
      {"smiles": "Cc1cc(N/N=C/c2nc(-c3ccccc3)oc2C)c2cc(Cl)ccc2n1", "growth": "-1.37% (active)"},
      {"smiles": "Nc1cccc(-c2nc3sccn3c2-c2ccnc(NCCCNS(=O)(=O)c3cccc4ccccc34)n2)c1", "growth": "-2.4% (active)"},
      {"smiles": "CCOC(=O)c1c(NS(=O)(=O)c2ccc(C)cc2)sc2c1CCC1(C2)OCCO1", "growth": "81.3% (inactive)"},
      {"smiles": "COc1ccc(Nc2ncccc2C(=O)NCc2cn(Cc3cccc(Oc4ccccc4)c3)nn2)cc1", "growth": "50.5% (inactive)"}
    ]},
    {"test_system": "BT-549 breast", "experiment": "NCI-60 one-dose screen, 48 h (100 = growth as untreated, 0 = no growth, -100 = all killed)", "details": "10 µM unless noted", "values": [
      {"smiles": "COc1cc([N+](=O)[O-])c2ncccc2c1O", "growth": "86.9% (inactive)"},
      {"smiles": "Brc1ccc(-c2[nH]ncc2-c2c[nH]c3ccccc23)cc1", "growth": "80.1% (inactive)"},
      {"smiles": "COc1ccc(C2C(C#N)=C(N)Oc3c2ccc2ccccc32)cc1", "note": "(stereo not drawn)", "growth": "61% (inactive)"},
      {"smiles": "CNc1ccc(Br)c2c1C(=O)c1ccccc1C2=O", "growth": "104% (inactive)"},
      {"smiles": "c1cc2[nH]ncc2cc1-c1nc2ccc3[nH]ncc3c2c2c1CCC2", "growth": "38.3% (inactive)"},
      {"smiles": "O=C(Nc1ccncc1)C(=O)c1cn(S(=O)(=O)c2ccccc2F)c2ccccc12", "growth": "39.1% (inactive)"},
      {"smiles": "O=C1/C(=C/c2ccc([N+](=O)[O-])cc2)CN(C(=O)CCN2CCC(=NO)CC2)C/C1=C\\c1ccc([N+](=O)[O-])cc1", "growth": "-40.7% (active)"},
      {"smiles": "O=C(O)COc1ccc(-c2cssc2=S)cc1", "growth": "116% (inactive)"},
      {"smiles": "N=C(N)c1ccc(-c2ccc(-c3ccc4ccccc4c3)s2)cc1", "growth": "96.2% (inactive)"},
      {"smiles": "CC(=O)OC[C@]12CC[C@H]3[C@@H](C[C@H]4O[C@]45CC=CC(=O)[C@]35C)[C@]1(O)CC[C@@]2(O)[C@@](C)(O)C1CC(C)=C(C)C(=O)O1", "note": "(stereo partly drawn)", "growth": "-12.2% (active)"},
      {"smiles": "Cc1ccc(-c2cc3nc(-c4ccccc4)nc(C(Cl)Cl)n3n2)cc1", "growth": "60.3% (inactive)"},
      {"smiles": "CCN(CC)c1ccc(N=O)cc1", "growth": "79.7% (inactive)"},
      {"smiles": "Oc1ccccc1/C=N/NC(=S)NC1CC2C=CC1C2", "note": "(stereo not drawn)", "growth": "61% (inactive)"},
      {"smiles": "CCCCCCCCCCCC(=O)NCCC[N+](C)(C)CC(=O)[O-]", "growth": "85.5% (inactive)"},
      {"smiles": "Cc1ccc(C(=O)C2=Cc3cc4ccccc4n3Cc3cnnn32)cc1", "growth": "89.4% (inactive)"},
      {"smiles": "O=[N+]([O-])c1cccc(-c2nc3sccn3c2-c2ccnc(NCCCNS(=O)(=O)c3ccc(Cl)cc3)n2)c1", "growth": "30.2% (inactive)"},
      {"smiles": "CCCCCCCCCCCCNC(=O)[C@H]1CSC(c2cc(Br)cs2)N1", "note": "(stereo partly drawn)", "growth": "-58.4% (active)"},
      {"smiles": "NC(=O)CCCN1C/C(=C\\c2ccccc2)C(=O)c2ccccc21", "growth": "93.7% (inactive)"},
      {"smiles": "CCCCCCCCC(C)OC(=O)c1nn(C(C)=O)c2ccccc12", "note": "(stereo not drawn)", "growth": "95.4% (inactive)"},
      {"smiles": "O=C(CSC1CCc2ccccc21)N/N=C/c1ccccc1O", "note": "(stereo not drawn)", "growth": "68.9% (inactive)"},
      {"smiles": "C=C1c2nc3ccccc3n2C=C(c2ccc(Cl)cc2)N1Cc1ccccc1", "growth": "142% (inactive)"},
      {"smiles": "COc1ccc2[nH]c(C(=O)OCc3ccc4c(Cl)cc(Cl)c(O)c4n3)cc2c1", "growth": "-88.3% (active)"},
      {"smiles": "C=C[C@@H]1C[C@@H]2Cc3cc(F)ccc3N1O2", "growth": "124% (inactive)"},
      {"smiles": "C=CCSc1n[nH]c(-c2cccs2)n1", "growth": "99.5% (inactive)"},
      {"smiles": "NC(=N\\N=C/c1ccc(O)cc1)/C(N)=N\\N=C/c1ccc(O)cc1", "growth": "52.5% (inactive)"},
      {"smiles": "C=C[C@@H]1C[C@H](O)Cc2cc(F)ccc2N1", "growth": "96.9% (inactive)"},
      {"smiles": "COc1ccc(-c2cnoc2-c2ccc(OC)cc2O)cc1", "growth": "56.5% (inactive)"},
      {"smiles": "CN(C)c1oc(C2OC2c2ccccc2)nc1C#N", "note": "(stereo not drawn)", "growth": "95.6% (inactive)"},
      {"smiles": "ClC(Cl)c1nc(-c2cccnc2)n2nc(-c3ccccc3)cc2n1", "growth": "68.4% (inactive)"},
      {"smiles": "COc1cc(-c2nn(-c3cccc(NC(=O)Nc4cccc(C(F)(F)F)c4)c3)cc2-c2ccncc2)ccc1Cl", "growth": "-15.4% (active)"},
      {"smiles": "CCN(CC)CCOc1ccc(/C(=C(/C)c2ccccc2)c2ccc(OC(C)=O)cc2)cc1", "growth": "69.1% (inactive)"},
      {"smiles": "O=C(/C=C/c1cc(-c2ccc3c(c2)OCO3)n[nH]1)c1ccc2c(c1)OCO2", "growth": "88% (inactive)"},
      {"smiles": "S=C(S)NCCc1c[nH]c2ccccc12", "growth": "92.6% (inactive)"},
      {"smiles": "c1ccc(Nc2nc(Nc3ccccc3)nc(Nc3ccccc3)n2)cc1", "growth": "114% (inactive)"},
      {"smiles": "C=C1CCC2C3(C)COC(c4c(OC)cccc4OC)OC3CCC2(C)C1C/C=C1/C(=O)OCC1O", "note": "(stereo not drawn)", "growth": "16.9% (inactive)"},
      {"smiles": "Cc1cc(N/N=C/c2nc(-c3ccccc3)oc2C)c2cc(Cl)ccc2n1", "growth": "87% (inactive)"},
      {"smiles": "Nc1cccc(-c2nc3sccn3c2-c2ccnc(NCCCNS(=O)(=O)c3cccc4ccccc34)n2)c1", "growth": "7.66% (active)"},
      {"smiles": "CCOC(=O)c1c(NS(=O)(=O)c2ccc(C)cc2)sc2c1CCC1(C2)OCCO1", "growth": "93.8% (inactive)"},
      {"smiles": "COc1ccc(Nc2ncccc2C(=O)NCc2cn(Cc3cccc(Oc4ccccc4)c3)nn2)cc1", "growth": "53.1% (inactive)"}
    ]}
  ]
}
